From PubChem BioAssay
p53ts 39C kill: kills p53ts cells at the nonpermissive temperature. H1299-p53A138V viability at 39C, ATP luminescence, 24 h. Potency, µM (titrated, usually from 46.1 µM), usual class: cytotoxic. 130,000 tested, 1.5% active. AID 902; note: nearly all actives have a fitted effect of over 55% in size
p53ts 32C kill: cytotoxicity in p53ts cells at permissive temperature. Potency, µM (highest dose often 46.1 µM), most hits filed as cytotoxic. AID 924. 130,000 tested, 0.93% active. H1299-p53A138V at 32C, ATP luminescence viability, 24 h; note: nearly all actives have a fitted effect of over 55% in size
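Cells: H1299 p53ts (A138V), 600/well, pre-incubated 16–30 h at 37C. Cpd up to 46 uM, 24 h, 32C. Readout: ATPlite luminescence, 20 min RT. Normalization: DMSO vs tamoxifen 100 uM. AC50 by Hill equation.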
12-hLO inh: 12-hLO (ALOX12) enzyme inhibition. P18054. purified 12-hLO, xylenol orange hydroperoxide absorbance. Potency, µM (titrated, usually from 57.1 µM), hits mostly inhibitors. 150,000 tested, 0.12% active. AID 1452; note: nearly all actives have a fitted effect of over 55% in size
Target sequence (P18054 whole entry, looked up): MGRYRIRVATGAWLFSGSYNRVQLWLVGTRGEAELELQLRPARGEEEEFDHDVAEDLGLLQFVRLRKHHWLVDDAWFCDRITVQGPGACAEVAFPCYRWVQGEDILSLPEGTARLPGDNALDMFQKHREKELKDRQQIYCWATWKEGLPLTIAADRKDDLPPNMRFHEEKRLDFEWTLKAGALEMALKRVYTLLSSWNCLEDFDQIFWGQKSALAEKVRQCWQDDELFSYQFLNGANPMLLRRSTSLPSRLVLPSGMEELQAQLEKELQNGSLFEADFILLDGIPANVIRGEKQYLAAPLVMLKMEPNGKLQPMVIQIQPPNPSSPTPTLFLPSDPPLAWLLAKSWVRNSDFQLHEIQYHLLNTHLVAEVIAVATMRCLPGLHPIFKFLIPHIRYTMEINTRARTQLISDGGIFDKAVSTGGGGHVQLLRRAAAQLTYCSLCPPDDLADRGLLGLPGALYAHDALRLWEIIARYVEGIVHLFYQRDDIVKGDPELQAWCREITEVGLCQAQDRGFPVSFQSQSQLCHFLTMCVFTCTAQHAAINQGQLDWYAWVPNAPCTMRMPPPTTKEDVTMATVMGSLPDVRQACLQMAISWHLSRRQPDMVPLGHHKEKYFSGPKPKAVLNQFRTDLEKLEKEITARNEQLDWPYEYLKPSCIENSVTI
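Lipoxygenase turnover measured by absorbance at 573 and 405 nm after Fe-XO development. Human 12hLO 150 nM, arachidonate 40 uM, pH 7.0 Hepes buffer with detergent; 15 min compound preincubation, 30 min reaction.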
HPGD block: inhibitors of human 15-hydroxyprostaglandin dehydrogenase (HPGD). Potency, µM, usual class: inhibitors. purified HPGD, NADH fluorescence kinetic, PGE2 substrate. 150,000 tested, 4.3% active. AID 894; active = well fitted inhibition curve with a large enough effect, not every such curve was filed as active; inconclusive = small, poorly fitted or top-dose-only effect, or another doubt; inactive = no such curve, though single readings can be large or run the other way
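20 nM HPGD preincubated 15 min at room temperature with compound in 50 mM Tris-HCl pH 8, 0.01% Tween 20. Started with 1 mM NAD+ and 30 uM prostaglandin E2; NADH fluorescence (360/450 nm) read 5 times over 30-s intervals, last minus first.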
Each line names hits and unclear results; the compound was inactive in the other large screens. An excerpt weighted towards active compounds, which were near 4.4% of everything screened. Unless noted, calls come from the whole dose curve; as a rule, active = well fitted curve in the direction sought with a large enough effect; inconclusive = small, poorly fitted or top-dose-only effect, or another doubt; inactive = no such curve, though single readings can be large; an effect the other way counts as inactive or inconclusive.

CS(=O)(=O)c1oc(-c2ccc(F)cc2)nc1S(=O)(=O)c1ccc(Cl)cc1	p53ts 39C kill 3.98µM, p53ts 32C kill 12.6µM (no result: 12-hLO inh, HPGD block)
CCOC(=O)c1c(-c2ccc(Br)cc2)csc1NC(=O)c1ccc(C(C)(C)C)cc1	none (no result: 12-hLO inh, HPGD block)
CCn1c(C(=O)NCCc2ccc(OC)c(OC)c2)cc2sc(Cl)cc21	none (no result: 12-hLO inh, HPGD block)
O=C(C1CCC1)N1CCC(c2nc3c(nnn3Cc3c(F)cccc3Cl)c(=O)[nH]2)CC1	none
Cc1ccc(NC(N)=S)cc1	none (no result: p53ts 39C kill, p53ts 32C kill)
COC(=O)[C@@]1(Cc2ccccc2)[C@H]2c3cc(C(=O)N4CCCC4)n(C)c3C[C@H]2CN1C(=O)c1ccccc1	none
COc1ccc2c(Cl)c(-c3nnc4n3CCCCC4)sc2c1	HPGD block 1µM
CC(=O)c1ccc2c(c1)C1C=CCC1C(c1ccncc1)N2 (stereo not drawn)	none (no result: p53ts 39C kill, p53ts 32C kill)
COc1ccc(CCN(C)CCC[C@@](C#N)(c2cc(OC)c(OC)c(OC)c2)C(C)C)cc1OC	none (no result: HPGD block)
O=C(c1cc(-c2ccc3c(c2)OCO3)on1)N1CCN(c2ccccc2)CC1	p53ts 32C kill inconclusive, HPGD block inconclusive
COc1ccccc1N1CCN(C(=O)C2CCCN(S(=O)(=O)c3ccc4c(c3)oc(=O)n4C)C2)CC1 (stereo not drawn)	none (no result: 12-hLO inh, HPGD block)
Cc1cc(C)c(NC(=O)CN2C(=O)CCn3nc(-c4cccn4C)cc32)c(C)c1	none (no result: 12-hLO inh, HPGD block)
O=C(NCc1ccco1)c1ccc2ccccc2c1	p53ts 32C kill inconclusive, HPGD block 32µM
O=C(NCc1ccco1)c1ccc2c(c1)C(=O)c1ccccc1-2	HPGD block 16µM
COc1ccc2noc3c2c1C(=O)c1ccccc1-3	p53ts 32C kill 12.6µM (no result: 12-hLO inh, HPGD block)
COc1ccc(Cl)cc1-c1n[nH]c(=S)n1C1CCCCC1	HPGD block 10µM (no result: p53ts 39C kill, p53ts 32C kill)
COc1ccc2cc(C(=O)Nc3ccc(F)cc3)sc(=O)c2c1OC	none (no result: p53ts 39C kill, p53ts 32C kill)
COC(=O)NC(c1cccc(F)c1)[C@]1(C(C)=O)CCCC1=O (stereo partly drawn)	none (no result: 12-hLO inh, HPGD block)
O=C(NCCN1CCOCC1)c1cc2c(=O)n3ccccc3nc2n1Cc1ccccc1	HPGD block inconclusive
COc1cc(C)ccc1OCCSc1nnc(-c2cccs2)o1	none (no result: 12-hLO inh, HPGD block)
Clc1c(-c2nnc3n2CCC3)sc2ccccc12	p53ts 39C kill inconclusive, p53ts 32C kill inconclusive, HPGD block 28.2µM
CCCCC(CC)CN=C(N)NC(N)=NCCCCCCN=C(N)NC(N)=NCC(CC)CCCC (stereo not drawn)	p53ts 39C kill inconclusive, p53ts 32C kill 15.8µM
COc1ccc(S(=O)(=O)NCC(c2cccs2)S(=O)(=O)c2ccc(C)cc2)cc1F (stereo not drawn)	none (no result: 12-hLO inh, HPGD block)
CC(C)NC(=O)CC(c1ccccc1)c1cc(Br)ccc1O (stereo not drawn)	HPGD block 25.1µM (no result: p53ts 39C kill, p53ts 32C kill)
COc1nc(C)ccc1-c1noc(-c2ccccn2)n1	p53ts 39C kill 10µM, p53ts 32C kill 10µM, HPGD block 22.4µM
CC1CCCN(C(=O)CCc2ccccc2)C1 (stereo not drawn)	HPGD block 4.47µM (no result: p53ts 39C kill, p53ts 32C kill)
CCOC(=O)c1c(S(=O)(=O)N2CCC(C(=O)Nc3ccc(C)c(Cl)c3)CC2)c(C)n(C)c1C	none (no result: 12-hLO inh, HPGD block)
CC(NC(=O)CCCC1=NS(=O)(=O)c2ccccc2N1)c1ccccc1 (stereo not drawn)	none (no result: 12-hLO inh, HPGD block)
O=C(NCc1ccco1)c1ccccc1F	HPGD block inconclusive (no result: p53ts 39C kill, p53ts 32C kill)
Cn1c(C(=O)N2CCC(C(=O)NCCc3ccc(S(N)(=O)=O)cc3)CC2)cc2sccc21	none (no result: 12-hLO inh, HPGD block)
COc1cccc(CNC(=O)c2cc3c(=O)n(C)c4ccccc4c3n2C)c1	p53ts 39C kill 10µM (no result: 12-hLO inh, HPGD block)
COC(=O)C(CCSC)NC(=O)c1cc2c(n(-c3ccc(C)cc3)c1=O)CC(C)(C)CC2=O (stereo not drawn)	none (no result: 12-hLO inh, HPGD block)
CCN(CC)CCOC(=O)c1ccc(Nc2c3c(nc4ccccc24)CCC3)cc1	none (no result: 12-hLO inh, HPGD block)
Cc1cc(-c2ccccc2)c(C#N)c(=S)[nH]1	HPGD block 14µM (no result: p53ts 39C kill, p53ts 32C kill)
O=C1Nc2ccccc2SC(c2ccccc2)C1O (stereo not drawn)	HPGD block 28.2µM
Cn1c(=O)oc2cc(S(=O)(=O)N3CCCC(C(=O)N4CC=C(c5ccccc5)CC4)C3)ccc21 (stereo not drawn)	HPGD block 14.1µM
CCOC(=O)c1ccc(NC(=O)CCCc2nc(-c3ccccc3Cl)no2)cc1	none (no result: 12-hLO inh, HPGD block)
Cc1cccc(NC(=O)c2ccc3ccccc3n2)c1C	none (no result: p53ts 39C kill, p53ts 32C kill)
COc1ccc(C2C3=C(CCCC3=O)Nc3nc4ccccc4n32)c(OC)c1OC (stereo not drawn)	none (no result: 12-hLO inh, HPGD block)
CSCCNC(=O)c1ccc(C(C)(C)C)cc1	p53ts 39C kill inconclusive, p53ts 32C kill 10µM, HPGD block 14µM
CCn1cc2nc(SCC(=O)Nc3ccc(OC)c(Cl)c3)n(Cc3ccc(OC)cc3)c(=O)c2n1	none (no result: 12-hLO inh, HPGD block)
COc1ccccc1-c1noc(CCCC(=O)Nc2cc(C)ccc2C)n1	none (no result: 12-hLO inh, HPGD block)
CCOc1ccc(C2=CC(c3cccc(Br)c3)n3c(nc4ccccc43)N2)cc1Cl (stereo not drawn)	none (no result: 12-hLO inh, HPGD block)
CC1=C(C(=O)Nc2ccccc2)C(c2cccnc2)n2nc(SCc3ccccc3Cl)nc2N1 (stereo not drawn)	none (no result: 12-hLO inh, HPGD block)
O=C(c1cc(-c2ccc3c(c2)OCO3)on1)N1CCOCC1	p53ts 39C kill 7.94µM, p53ts 32C kill 7.94µM, HPGD block 31.6µM
Clc1c(-c2nnc3n2CCCCC3)sc2ccccc12	HPGD block 2µM
O=C(NCc1ccco1)c1ccc(Oc2ccccc2)cc1	HPGD block 28µM (no result: p53ts 39C kill, p53ts 32C kill)
O=c1oc2ccccc2c(O)c1CN1CCCCC1	p53ts 39C kill inconclusive, p53ts 32C kill inconclusive
COc1ccc(-c2noc(-c3cccc(OC)c3OC)n2)cc1	p53ts 39C kill inconclusive, p53ts 32C kill 12.6µM (no result: 12-hLO inh, HPGD block)
CC(C)S(=O)(=O)c1oc(-c2cccs2)nc1S(=O)(=O)c1ccc(F)cc1	p53ts 39C kill 3.16µM, p53ts 32C kill inconclusive (no result: 12-hLO inh, HPGD block)
COc1ccc(NC(=O)COCc2cc(-c3ccco3)on2)cc1Cl	none (no result: p53ts 39C kill, 12-hLO inh, HPGD block)
